Measured values taken from ChEMBL document CHEMBL3988442, “University of Dundee, Small-Polar-MMV Screening Library” (2021).
For part of these data: Measured potencies and affinities stand elsewhere.

Assays:
Design in all cases: scale not given: direction of the effect not stated beside the values
[1] = target: Protein translocase subunit SecA (Escherichia coli (strain K12)) (UniProt P10408); experiment: Assay to Identify E. coli SecA ATPase Inhibitors; format: functional; conditions: 30 µM
[2] = target: T1, Ubiquitin-activating enzyme e1, putative (Leishmania donovani (strain BPK282A1)) (UniProt E9BSI1); experiment: Leishmania donovani Ubiquitin Activating Enzyme (LdE1); format: functional; conditions: 30 µM
T1 sequence (whole entry): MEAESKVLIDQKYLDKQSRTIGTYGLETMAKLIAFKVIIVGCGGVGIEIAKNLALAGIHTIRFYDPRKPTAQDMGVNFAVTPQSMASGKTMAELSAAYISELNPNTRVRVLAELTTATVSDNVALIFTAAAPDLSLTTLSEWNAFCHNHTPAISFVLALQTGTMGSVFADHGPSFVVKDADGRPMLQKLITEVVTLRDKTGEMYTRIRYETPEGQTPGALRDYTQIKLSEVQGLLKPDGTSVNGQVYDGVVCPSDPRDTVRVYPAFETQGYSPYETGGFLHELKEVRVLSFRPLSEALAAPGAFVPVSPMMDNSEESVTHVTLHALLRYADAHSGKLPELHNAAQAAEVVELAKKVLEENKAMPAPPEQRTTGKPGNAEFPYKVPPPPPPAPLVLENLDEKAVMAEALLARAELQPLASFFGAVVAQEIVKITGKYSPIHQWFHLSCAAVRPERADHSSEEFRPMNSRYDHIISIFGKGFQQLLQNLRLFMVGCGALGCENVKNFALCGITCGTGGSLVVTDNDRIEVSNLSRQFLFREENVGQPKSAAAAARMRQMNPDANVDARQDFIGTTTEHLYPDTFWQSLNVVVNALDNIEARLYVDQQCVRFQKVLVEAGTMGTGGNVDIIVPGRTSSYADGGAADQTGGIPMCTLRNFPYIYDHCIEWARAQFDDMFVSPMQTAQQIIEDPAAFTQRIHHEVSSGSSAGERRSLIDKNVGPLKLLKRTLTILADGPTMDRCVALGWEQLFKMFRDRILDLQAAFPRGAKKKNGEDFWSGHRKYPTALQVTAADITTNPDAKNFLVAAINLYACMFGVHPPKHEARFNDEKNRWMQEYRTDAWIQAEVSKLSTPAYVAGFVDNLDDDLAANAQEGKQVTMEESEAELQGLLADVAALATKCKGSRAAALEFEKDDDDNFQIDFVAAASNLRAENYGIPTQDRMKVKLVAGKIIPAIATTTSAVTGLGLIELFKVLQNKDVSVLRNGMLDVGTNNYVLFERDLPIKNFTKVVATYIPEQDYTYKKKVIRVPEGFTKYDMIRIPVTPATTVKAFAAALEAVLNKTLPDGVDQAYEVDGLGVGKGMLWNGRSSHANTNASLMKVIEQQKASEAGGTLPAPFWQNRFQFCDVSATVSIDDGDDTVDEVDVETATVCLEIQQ

[3] = target: AMP-activated protein kinase, AMPK (Homo sapiens) (UniProt P54646+O43741+P54619+Q9UGJ0+Q9Y478+Q13131+Q9UGI9); experiment: AMP-dependent Kinase enzyme assay. An in vitro enzyme assay that detects ADP turnover that is directly proportional to AMPK activity. This uses naive AMPK that is activated during the assay with MK-8722; format: functional; conditions: 30 µM
[4] = target: Sialic acid-binding Ig-like lectin 9 (Homo sapiens) (UniProt Q9Y336); experiment: Hs-Siglec9 ALPHAscreen SOP 20170721; conditions: 10 µM
Trypanosoma cruzi = experiment: Trypanosoma cruzi phosphomannomutase and mannose-1-phosphate guanylyltransferase assay; format: functional; conditions: 10 µM
[5] = target: T2, Arginase-2, mitochondrial (Homo sapiens) (UniProt P78540); experiment: in vitro enzyme assay to detect the production of urea directly proportional to the activity of Arginase II; format: functional; conditions: 33.3 µM; note: in the data most compounds retested in dose-response had high values
T2 sequence (whole entry): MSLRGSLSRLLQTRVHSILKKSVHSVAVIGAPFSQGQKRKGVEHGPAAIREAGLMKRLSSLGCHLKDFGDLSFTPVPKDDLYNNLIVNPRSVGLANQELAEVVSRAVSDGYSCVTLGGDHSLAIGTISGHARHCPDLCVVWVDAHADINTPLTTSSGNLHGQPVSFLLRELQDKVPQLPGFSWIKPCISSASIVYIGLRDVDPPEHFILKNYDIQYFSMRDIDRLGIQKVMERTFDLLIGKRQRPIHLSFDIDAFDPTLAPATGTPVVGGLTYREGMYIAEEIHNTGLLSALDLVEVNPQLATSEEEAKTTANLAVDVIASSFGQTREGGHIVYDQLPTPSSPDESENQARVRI

[6] = target: T3, Proteasome subunit beta (Trypanosoma cruzi) (UniProt O96673); experiment: Trypanosoma cruzi proteasome chymotrypsin-like activity (TcProtChymo) assay.; note: in the data most compounds retested in dose-response had high values; format: functional; conditions: 9.37 µM
T3 sequence (whole entry): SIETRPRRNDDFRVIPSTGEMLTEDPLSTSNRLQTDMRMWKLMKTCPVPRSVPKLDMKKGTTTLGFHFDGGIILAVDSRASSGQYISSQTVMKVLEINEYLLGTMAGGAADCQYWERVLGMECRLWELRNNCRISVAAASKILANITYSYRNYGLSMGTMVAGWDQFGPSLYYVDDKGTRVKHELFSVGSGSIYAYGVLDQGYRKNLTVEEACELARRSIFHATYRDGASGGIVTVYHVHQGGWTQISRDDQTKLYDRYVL

Homo sapiens = species: Homo sapiens; experiment: To identify inhibition of the IFN signalling (Jak-Stat) pathway via expression of an eGFP reporter gene under the control of an IFN-stimulated response element (ISRE) containing MxA promoter.; format: functional; conditions: 30 µM
[7] = target: T4, Tyrosyl-tRNA synthetase, putative (Trypanosoma cruzi (strain CL Brener)) (UniProt Q4DSP6); experiment: Trypanosoma cruzi tyrosyl tRNA synthetase (TcYRS) _High Tyrosine SOP; format: functional; conditions: 30 µM; note: in the data most compounds retested in dose-response had high values
T4 sequence (whole entry): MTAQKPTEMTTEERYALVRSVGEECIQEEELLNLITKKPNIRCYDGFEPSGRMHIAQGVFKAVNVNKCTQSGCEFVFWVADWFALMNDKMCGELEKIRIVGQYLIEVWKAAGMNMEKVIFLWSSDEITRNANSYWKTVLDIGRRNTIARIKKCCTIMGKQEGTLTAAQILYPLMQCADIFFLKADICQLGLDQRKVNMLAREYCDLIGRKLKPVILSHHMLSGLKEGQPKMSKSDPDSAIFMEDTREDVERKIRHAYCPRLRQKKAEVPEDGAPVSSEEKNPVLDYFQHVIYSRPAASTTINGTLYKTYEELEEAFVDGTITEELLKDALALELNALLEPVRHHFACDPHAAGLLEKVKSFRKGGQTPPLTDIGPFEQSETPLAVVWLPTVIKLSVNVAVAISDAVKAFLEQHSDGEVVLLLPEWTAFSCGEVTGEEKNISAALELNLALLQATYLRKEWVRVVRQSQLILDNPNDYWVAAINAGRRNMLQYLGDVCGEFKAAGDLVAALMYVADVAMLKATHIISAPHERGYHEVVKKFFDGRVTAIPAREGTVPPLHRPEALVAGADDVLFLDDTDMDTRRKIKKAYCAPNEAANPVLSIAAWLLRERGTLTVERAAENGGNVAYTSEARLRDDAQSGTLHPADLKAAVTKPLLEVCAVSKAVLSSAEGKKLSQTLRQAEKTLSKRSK

[8] = target: T4, Tyrosyl-tRNA synthetase, putative (Trypanosoma cruzi (strain CL Brener)); experiment: Trypanosoma cruzi tyrosyl tRNA synthetase (TcYRS) SOP; format: functional; conditions: 30 µM
[9] = target: Chromo domain-containing protein 1 (Saccharomyces cerevisiae (strain ATCC 204508 / S288c) (Baker's yeast)) (UniProt P32657); experiment: ScCHD-1 Enzyme Inhibition Assay; format: functional; conditions: 30 µM; note: in the data most compounds retested in dose-response had high values
Sequence of Chromo domain-containing protein 1 (Saccharomyces cerevisiae (strain ATCC 204508 / S288c) (Baker's yeast)) (P32657 whole entry, the tested form may be a part): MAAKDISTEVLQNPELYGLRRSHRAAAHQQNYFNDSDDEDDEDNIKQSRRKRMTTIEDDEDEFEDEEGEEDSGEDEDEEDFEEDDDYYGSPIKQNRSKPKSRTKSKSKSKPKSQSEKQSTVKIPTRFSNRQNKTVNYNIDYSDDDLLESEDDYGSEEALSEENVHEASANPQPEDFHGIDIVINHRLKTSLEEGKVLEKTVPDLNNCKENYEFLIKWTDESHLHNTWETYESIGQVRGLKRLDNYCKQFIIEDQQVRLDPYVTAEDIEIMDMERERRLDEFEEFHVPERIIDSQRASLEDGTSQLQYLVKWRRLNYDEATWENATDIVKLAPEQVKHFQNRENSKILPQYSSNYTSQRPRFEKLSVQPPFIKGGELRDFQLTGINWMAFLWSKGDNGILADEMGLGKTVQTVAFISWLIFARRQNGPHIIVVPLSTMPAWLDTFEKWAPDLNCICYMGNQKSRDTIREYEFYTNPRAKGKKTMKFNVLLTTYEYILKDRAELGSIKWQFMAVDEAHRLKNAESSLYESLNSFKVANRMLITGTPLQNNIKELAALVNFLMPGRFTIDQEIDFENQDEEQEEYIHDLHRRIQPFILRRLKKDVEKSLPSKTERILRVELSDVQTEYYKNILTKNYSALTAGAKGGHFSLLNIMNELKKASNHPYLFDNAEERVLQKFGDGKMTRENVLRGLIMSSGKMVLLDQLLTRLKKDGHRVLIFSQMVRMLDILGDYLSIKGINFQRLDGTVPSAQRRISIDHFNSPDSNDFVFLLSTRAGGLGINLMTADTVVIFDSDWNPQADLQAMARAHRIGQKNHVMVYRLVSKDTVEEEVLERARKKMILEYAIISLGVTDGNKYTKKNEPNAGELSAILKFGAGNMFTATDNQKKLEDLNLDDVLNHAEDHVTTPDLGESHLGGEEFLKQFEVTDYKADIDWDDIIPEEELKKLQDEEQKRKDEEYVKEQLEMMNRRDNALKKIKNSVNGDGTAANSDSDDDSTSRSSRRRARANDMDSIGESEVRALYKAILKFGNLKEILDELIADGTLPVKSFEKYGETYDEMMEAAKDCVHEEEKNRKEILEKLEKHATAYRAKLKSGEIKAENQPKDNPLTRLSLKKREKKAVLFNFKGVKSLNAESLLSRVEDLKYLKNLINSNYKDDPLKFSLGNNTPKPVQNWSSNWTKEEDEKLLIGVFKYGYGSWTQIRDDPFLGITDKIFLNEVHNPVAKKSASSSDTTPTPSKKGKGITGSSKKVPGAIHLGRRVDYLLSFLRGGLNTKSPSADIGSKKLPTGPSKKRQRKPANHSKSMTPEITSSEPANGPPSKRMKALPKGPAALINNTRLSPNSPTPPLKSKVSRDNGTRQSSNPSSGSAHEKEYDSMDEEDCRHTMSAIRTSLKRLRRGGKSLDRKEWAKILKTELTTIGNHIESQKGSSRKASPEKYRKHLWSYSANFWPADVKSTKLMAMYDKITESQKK

Sequence of Protein translocase subunit SecA (Escherichia coli (strain K12)) (P10408 whole entry): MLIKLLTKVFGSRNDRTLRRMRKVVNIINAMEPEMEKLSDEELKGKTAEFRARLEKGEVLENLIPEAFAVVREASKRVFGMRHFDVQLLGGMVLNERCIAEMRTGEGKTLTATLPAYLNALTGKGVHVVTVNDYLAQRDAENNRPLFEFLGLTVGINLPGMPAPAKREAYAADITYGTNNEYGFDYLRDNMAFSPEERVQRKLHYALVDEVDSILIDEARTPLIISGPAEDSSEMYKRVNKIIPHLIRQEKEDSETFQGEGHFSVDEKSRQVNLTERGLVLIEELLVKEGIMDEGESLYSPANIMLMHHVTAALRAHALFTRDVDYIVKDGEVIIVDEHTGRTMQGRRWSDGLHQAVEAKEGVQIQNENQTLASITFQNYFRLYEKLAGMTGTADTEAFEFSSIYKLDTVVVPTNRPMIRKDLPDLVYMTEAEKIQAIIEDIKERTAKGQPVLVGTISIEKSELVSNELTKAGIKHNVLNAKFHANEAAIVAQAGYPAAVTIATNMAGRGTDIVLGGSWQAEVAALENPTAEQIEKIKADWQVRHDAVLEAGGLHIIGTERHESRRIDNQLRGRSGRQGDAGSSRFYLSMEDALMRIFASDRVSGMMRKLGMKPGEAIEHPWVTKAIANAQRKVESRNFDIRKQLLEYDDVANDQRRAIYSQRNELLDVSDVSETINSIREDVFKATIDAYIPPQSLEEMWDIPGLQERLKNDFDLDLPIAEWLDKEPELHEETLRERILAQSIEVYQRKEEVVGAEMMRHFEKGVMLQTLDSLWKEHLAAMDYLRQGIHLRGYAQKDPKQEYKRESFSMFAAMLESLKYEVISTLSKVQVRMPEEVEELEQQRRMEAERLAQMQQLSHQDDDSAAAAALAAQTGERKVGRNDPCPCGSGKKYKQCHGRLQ
Sequence of Sialic acid-binding Ig-like lectin 9 (Homo sapiens) (Q9Y336 whole entry): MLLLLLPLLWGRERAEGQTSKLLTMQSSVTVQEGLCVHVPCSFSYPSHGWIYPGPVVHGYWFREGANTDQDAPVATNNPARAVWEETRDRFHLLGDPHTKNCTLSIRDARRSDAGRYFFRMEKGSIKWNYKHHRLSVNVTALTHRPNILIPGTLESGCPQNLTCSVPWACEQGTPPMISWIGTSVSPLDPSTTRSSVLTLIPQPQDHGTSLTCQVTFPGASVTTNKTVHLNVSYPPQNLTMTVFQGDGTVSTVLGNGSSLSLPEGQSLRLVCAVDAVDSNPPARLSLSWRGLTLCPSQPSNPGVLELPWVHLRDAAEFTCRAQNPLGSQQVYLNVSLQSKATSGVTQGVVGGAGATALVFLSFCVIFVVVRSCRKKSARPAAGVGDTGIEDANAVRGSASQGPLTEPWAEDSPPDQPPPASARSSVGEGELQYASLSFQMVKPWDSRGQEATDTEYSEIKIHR

Structure (SMILES)	Percent Effect [1] [%]	Percent Effect [2] [%]	Percent Effect [3] [%]	Percent Effect [4] [%]	Percent Effect (Trypanosoma cruzi) [%]	Percent Effect [5] [%]	Percent Effect [6] [%]	Percent Effect (Homo sapiens) [%]	Percent Effect [7] [%]	Percent Effect [8] [%]	Percent Effect [9] [%]
Clc1ccc2cccnc2c1CN1CCCC1Cn1cncn1 (stereo unspecified)	-1.02	-10.8	-3.88	-0.559	-5.85	4.99	7.18	63.7	7.92	-1.22	5.04
COc1ccc(C2OC(COc3ccccc3Br)=NN2C(C)=O)cc1 (stereo unspecified)	-1.41	13	-0.88	-8.22	-5.23	3.23	9.22	4.18	0	1.28	-8.68
Cc1cc(C)n(CC2CCCN2C(=O)c2cccc3[nH]ncc23)n1 (stereo unspecified)	-2.49	-10.8	-1.43	12.1	7.89	-2.77	-4.49	7.84	5.94	15.8	-3.25
CN1CCN(C[C@@H]2OC[C@H]3CN(Cc4ccsc4)CC[C@H]32)CC1	-2.51	0	1.23	-2.48	6.95	-43.2	5.81	-3.23	3.12	0	-4.8
CC(=O)NCCC1CCCCN1S(=O)(=O)c1cccc(C#N)c1 (stereo unspecified)	-7.77	8.22	1.2	3.78	1.98	-2	13.6	4.41	2.08	8.64	0.784
Cn1ccnc1CN1CCN(CC(O)c2ccc(F)c(F)c2)CC1 (stereo unspecified)	-8.39	10.4	-6.83	-0.647	-6.93	1.42	0.507	29.6	0	-2.44	-2.48
CC(C)c1noc(C(C)N2CCN(Cc3ccsc3)CC2)n1 (stereo unspecified)	-4.95	7.89	-4.06	-4.87	-3.46	3.6	-2.45	-18.3	4.43	3.7	4.12
CCC(CNC(=O)c1cc(OC)ccc1Br)N1CCc2ccccc2C1 (stereo unspecified)	0.461	0	3.64	9.31	-7.14	-4.29	20.3	11.2	-0.529	-2.44	-4.45
COCc1nc(C(=O)N2CCCCC2Cn2cc(C)cn2)cs1 (stereo unspecified)	-5.14	-2.6	6.14	-7.79	-5.19	-1.47	5.42	6.8	-1.91	-4.71	-21.5
COc1cccc(CN2CCCCCC2c2cccs2)c1O (stereo unspecified)	-0.394	0	-1.74	-0.0415	-3.65	4.52	15.8	21.7	-1.06	8.97	-5.25
CCCc1n[nH]c(C2CN(C(=O)C3=COCCC3)CCO2)n1 (stereo unspecified)	-3.49	2.63	-0.787	5.25	2.52	1.44	-2.96	2.6	2.46	1.24	10.7
O=C(NCc1ccccc1)c1nnc2ccc(N3CCOCC3)cc2n1	-4.99	-1.33	67.7	2.19	-3.73	-10.4	14.1	4.89	6.35	7.69	-13.2
O=C1CO[C@@H]2CN(S(=O)(=O)c3ccccc3)C[C@H]2N1CC1CC1	-1.03	8	4.02	2.54	-3.28	-44.3	7.86	-3.38	-8.33	-20	-6.74
O=C(Cn1ccc2ccccc21)NCc1ccc(C(=O)O)cc1	-5.35	2.63	10.1	1.77	-1.85	0	15.8	-18.3	-1.06	10.4	-0.974
CC(=O)N1CCCN(c2nccc(-c3cn(C)nc3C)n2)CC1	-5.23	5.33	-0.173	25.5	0.682	0	9.24	-1.59	0.546	8.64	-7.43
CC(C)n1cc(CN2CCCN(C(=O)c3ccc[nH]3)CC2)cn1	-1.88	13.5	-0.748	-5.21	2.73	15.8	20.2	-10.5	12.9	13.4	-0.327
CC(C)NC(=O)[C@@H]1C[C@H](N)CN1C(=O)c1cc2ccccc2[nH]c1=O	-3.02	20.8	-9.81	9.13	4.76	4.86	12.3	-0.74	8.42	15.4	-6.54
Cc1cnn(CC(C)NCc2ccc(OCc3ccncc3)cc2)c1 (stereo unspecified)	-5.11	-1.27	4.3	-6.57	-6.67	-3.66	9.95	24.2	5.21	5.06	-25.8
CC(=O)c1cn(CCC(=O)NCCC(=O)O)c2ccccc12	0.0873	9.33	1.48	3.5	-3.14	-6.16	15.5	0.418	9.52	17.9	-3.67
Cc1cnc2c(c1NCc1ccncc1)c(=O)n(C)c(=O)n2C	-2.14	0	5.25	-12.3	-5.68	-11.4	17.6	29.2	4.3	10	-2.51
CN(C)CC(=O)N1CCOCC2(C1)CN(c1ccccc1)C(=O)CO2 (stereo unspecified)	1.58	8	11.2	-1.53	-4.05	-56.8	3.08	-9.58	5.21	-22.5	-7.95
